Data on 18 compounds can be found in paper PMC5540273 (PLoS ONE, 2017).

For test [1], the system named is CAMKK2. As to conditions: n = 1.
Test [2] relates to CASK. Conditions: n = 1.
Test [3] has as its system T1, CDC2L1.
T1 construct: gene CDK11B
As to conditions: n = 1.

Test [4] relates to CDC2L2. Conditions: n = 1.
Test [5] concerns T2, CDC2L5.
T2 construct: gene CDK13
Conditions: concentration: 1 μM, replicates: in singlicate; n = 1.

Test [6] deals with T3, CDK11.
T3 construct: gene CDK19
As to conditions: n = 1.

The test system of test [7] is CDK2. As to conditions: n = 1.
In test [8] the test system is CDK3. Conditions: n = 1.
Test [9] relates to CDK4-cyclinD1. Conditions: concentration: 1 μM, replicates: in singlicate; n = 1.
The subject of test [10] is CDK4-cyclinD3. As to conditions: n = 1.
[11] abbreviates: concentration: 1 μM,replicates: in singlicate, 1 µM.
[12] abbreviates: concentration: 1 μM, replicates: in singlicate.

Where “and” joins values, the source holds several entries; their conditions need not be identical. Equal values may be shown once. Read-outs that look alike come from different tables or passages of the source.
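Also: KINOMEscan kinase panel screen.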

Regarding `CSc1nn2c(=O)cc(N3CCOCC3)nc2n1Cc1cccc(C(F)(F)F)c1C` [GSK2363608], the “%Inh” value was 14% and 0% in [1] (setting [11]); 19% and 16% in test [2] (setting [11]); 3% and 0% in test [3] (setting [11]); 25% and 0% in test [4] (setting [11]); 0% in test [5]; 5% and 35% in [6] (setting [11]). The “%Inh” value in [7] (setting [11]) was 6% and 0%; in test [8] (setting [11]) it was 17% and 0%; in test [9] it was 0%; in test [10] (setting [11]), 6% and 0%.

As to `Cc1ccc(NC(=O)Nc2cc(C(C)(C)C)nn2-c2ccccc2)cc1` [GSK1014915], the “%Inh” value was determined as 0% in [1] (setting [12]); 12% in test [2] (setting [12]); 31% in test [3] (setting [12]); 7% in test [4] (setting [12]); 0% in test [5]; 62% in [6] (setting [12]). The “%Inh” value in test [7] (setting [12]) worked out at 0%; in [8] (setting [12]), 8%; in test [9], 0%; in test [10] (setting [12]), 4%.

As to `O=C(Nc1ccccc1)Nc1cccc(Oc2ccc3nccn3n2)c1`, the “%Inh” value is on record as 0% in test [1] (setting [12]); 16% in test [2] (setting [12]); 0% in test [3] (setting [12]); 5% in test [4] (setting [12]); 0% in test [5]; 0% in test [6] (setting [12]). The “%Inh” value in test [7] (setting [12]) worked out at 0%; in test [8] (setting [12]), 10%; in test [9], 24%; in [10] (setting [12]), 0%.

For the compound `CCn1c(-c2ccccn2)nc2cnccc21` [SB-736398], the “%Inh” value was 0% in test [1] (setting [12]); 2% in [2] (setting [12]); 27% in test [3] (setting [12]); 0% in [4] (setting [12]); 100% in test [5]; 0% in test [6] (setting [12]). Moreover, the “%Inh” value was 0% in test [7] (setting [12]), 0% in test [8] (setting [12]), 0% in test [9] and 3% in [10] (setting [12]).

Turning to `CN(C)CCN(C)C(=O)c1cc(-c2ccncc2)c(-c2ccc(Cl)c(O)c2)o1.Cl.Cl` [SB-710397], the “%Inh” value in test [1] (setting [12]) worked out at 0%; in test [2] (setting [12]), 29%; in test [3] (setting [12]), 0%; in test [4] (setting [12]), 0%; in [5] it was 0%; in [6] (setting [12]), 15%. Besides, the “%Inh” value in [7] (setting [12]) stood at 0%; in test [8] (setting [12]), 20%; in test [9], 23%; in test [10] (setting [12]) it was 9%.

On to `Cc1csc(-c2nc(Nc3ccncc3)c3ccccc3n2)n1` [GW869640], for which the “%Inh” value in test [1] (setting [12]) was 23%; in test [2] (setting [12]), 26%; in test [3] (setting [12]), 0%; in test [4] (setting [12]), 5%; in [5] it was 8%; in [6] (setting [12]) it was 7%. In addition, the “%Inh” value in test [7] (setting [12]) is listed as 7%; in [8] (setting [12]), 9%; in test [9], 11%; in test [10] (setting [12]), 1%.

Consider `COc1ccc(C2=C(Nc3cccc(C(=O)O)c3)C(=O)NC2=O)cc1` [SB-390765], for which the “%Inh” value in [1] (setting [12]) came to 7%; in test [2] (setting [12]), 15%; in test [3] (setting [12]) it was 17%; in test [4] (setting [12]), 13%; in [5], 8%; in [6] (setting [12]), 0%. For the same compound, the “%Inh” value in test [7] (setting [12]) came out at 12%; in test [8] (setting [12]) it was 7%; in test [9], 0%; in test [10] (setting [12]), 0%.

On to `Cn1ccc2ncnc(Oc3cccc(C(=O)Nc4ccccc4)c3)c21`, for which the “%Inh” value came to 0% in test [1] (setting [12]); 5% in test [2] (setting [12]); 0% in [3] (setting [12]); 0% in test [4] (setting [12]); 0% in [5]; 0% in test [6] (setting [12]). Further, the “%Inh” value was 6% in [7] (setting [12]), 1% in [8] (setting [12]), 16% in test [9] and 0% in [10] (setting [12]).

Take `Cc1ccc(NC(=O)Nc2cccc(Cl)c2)cc1-c1ccc(C(=O)Nc2ccncc2)cc1` [GSK1398468]: the “%Inh” value in test [1] (setting [12]) was 25%; in test [2] (setting [12]), 5%; in test [3] (setting [12]), 0%; in test [4] (setting [12]), 22%; in [5] it was 0%; in [6] (setting [12]) it was 14%. Besides, the “%Inh” value in [7] (setting [12]) was found to be 33%; in test [8] (setting [12]) it was 6%; in test [9], 0%; in test [10] (setting [12]), 11%.

Turning to `CCCc1ccc(S(=O)(=O)NC2CCN(c3ccnc(Nc4ccc(F)cc4)n3)C2)cc1` (stereo not drawn) [GSK1379715], the “%Inh” value in [1] (setting [12]) is given as 0%; in [2] (setting [12]), 4%; in test [3] (setting [12]) it was 0%; in [4] (setting [12]), 0%; in [5], 98.6%; in [6] (setting [12]), 5%. For the same compound, the “%Inh” value in test [7] (setting [12]) was 0%; in [8] (setting [12]), 22%; in test [9], 0%; in [10] (setting [12]), 0%.

Regarding `Fc1cccc(COc2nnc(-c3ccc4c(c3)CCO4)o2)c1`, the “%Inh” value is reported as 0% in [1] (setting [12]); 10% in test [2] (setting [12]); 1% in test [3] (setting [12]); 0% in [4] (setting [12]); 18% in test [5]; 16% in test [6] (setting [12]). Besides, the “%Inh” value in test [7] (setting [12]) is given as 0%; in [8] (setting [12]), 4%; in [9], 9%; in [10] (setting [12]), 0%.

Take `Cl.c1ccc(-c2n[nH]cc2-c2ccnc(-c3ccc(CN4CCOCC4)cc3)c2)nc1` [GW776245]: the “%Inh” value in [1] (setting [12]) stood at 19%; in [2] (setting [12]), 6%; in [3] (setting [12]), 5%; in test [4] (setting [12]), 8%; in test [5], 0%; in test [6] (setting [12]), 0%. For the same compound, the “%Inh” value in test [7] (setting [12]) is given as 0%; in [8] (setting [12]) it was 46%; in [9] it was 4%; in test [10] (setting [12]), 0%.

As to `CS(=O)(=O)c1ccc(-c2c(-c3ncn[nH]3)sc(N3CCOCC3)c2C#N)cc1`, the “%Inh” value in test [1] (setting [12]) was found to be 19%; in test [2] (setting [12]), 0%; in test [3] (setting [12]), 9%; in test [4] (setting [12]), 10%; in test [5], 0%; in test [6] (setting [12]), 0%. In addition, the “%Inh” value in [7] (setting [12]) was 0%; in test [8] (setting [12]), 17%; in [9], 0%; in test [10] (setting [12]), 0%.

As to `Cc1cccc(-c2nc(Nc3ccc4[nH]ncc4c3)c3ccccc3n2)n1` [GW857175], the “%Inh” value is listed as 0% in test [1] (setting [12]); 45% in test [2] (setting [12]); 12% in test [3] (setting [12]); 9% in [4] (setting [12]); 20% in [5]; 0% in test [6] (setting [12]). Also, the “%Inh” value in test [7] (setting [12]) came to 0%; in [8] (setting [12]), 0%; in test [9] it was 23%; in test [10] (setting [12]), 0%.

`Clc1cc(Cl)cc(Nc2ccnc(Nc3cc(Cl)cc(Cl)c3)n2)c1` [GSK175726]: the “%Inh” value in test [1] (setting [12]) was determined as 0%; in test [2] (setting [12]), 13%; in test [3] (setting [12]), 5%; in [4] (setting [12]), 18%; in [5], 0%; in test [6] (setting [12]), 19%. In addition, the “%Inh” value in test [7] (setting [12]), in [8] (setting [12]), in [9] and in test [10] (setting [12]) was 0% in each case.

For `CC(C)(C)c1ccc(C(=O)Nc2cn3cc(Cl)ccc3n2)cc1`, the “%Inh” value in test [1] (setting [12]) stood at 14%; in [2] (setting [12]) it was 18%; in [3] (setting [12]), 0%; in test [4] (setting [12]), 0%; in test [5], 6%; in test [6] (setting [12]) it was 16%. Moreover, the “%Inh” value in test [7] (setting [12]) is given as 0%; in [8] (setting [12]) it was 0%; in [9], 11%; in [10] (setting [12]) it was 0%.

As to `Cc1nnc(-c2ccc3occ(-c4ccc(S(C)=O)cc4)c3c2)[nH]1` (stereo not drawn), the “%Inh” value in test [1] (setting [12]) is 14%; in [2] (setting [12]) it was 0%; in test [3] (setting [12]), 0%; in [4] (setting [12]), 0%; in test [5], 11%; in [6] (setting [12]), 0%. Besides, the “%Inh” value is 2% in [7] (setting [12]), 7% in test [8] (setting [12]), 0% in [9] and 2% in [10] (setting [12]).

For the compound `CN1C(=O)C(Nc2ccc(Cl)c(C(=O)O)c2)=C(c2ccc(Cl)cc2)C1=O` [SB-404290], the “%Inh” value in test [1] (setting [12]) is on record as 0%; in [2] (setting [12]), 3%; in [3] (setting [12]) it was 0%; in test [4] (setting [12]), 0%; in [5] it was 1%; in [6] (setting [12]), 0%. For the same compound, the “%Inh” value in [7] (setting [12]) is listed as 13%; in [8] (setting [12]), 6%; in test [9], 0%; in [10] (setting [12]), 0%.
